From PubChem BioAssay (NCI)
Values joined by “and” are separate entries in the source; they are usually repeats but may differ in a detail not shown here. Identical values can stand only once. This is part of a sample that, as a whole, favours compounds with a hit. Of some 79,000 tested, about 15% had one in any assay. Values without a mark were called inactive. Active and inactive are the calls of the source. Rule as the data show it: active = growth inhibition above about 70%; inactive = the rest.

Test: NCI Yeast Anticancer Drug Screen. Data for the sgs1 mgt1 strain (AID 161);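 also: 0% = growth of cultures given vehicle only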
Settings: S. cerevisiae sgs1 mgt1 strain, at 50.0 µM, stronger effect = higher value
In short: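 Compounds are added to genetically altered yeast, and growth is compared with cultures given vehicle alone to give percent inhibition.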

Compound	growth inhibition
O=c1oc2ccccc2c(O)c1C(c1cnc2ccccc2c1)c1c(O)c2ccccc2oc1=O	12.7%
CNC(C)(C)Cc1ccc(Cl)cc1	27.9%
O=P(OCCCCl)(OCCCCl)C(Cl)(Cl)Cl	-5.2%
OC1(CN2CCCCC2)N=C(c2ccccc2)c2ccsc2-n2cccc21 (centres undefined)	-25.2%
O=c1[nH]c2ccccc2c(=O)n1-c1ccccc1	-1.05%
CCCCCCCCCCCOP(=O)(OCC)OCC	99.8% (active)
Cc1ccc(NC(=O)C(Cl)(Cl)Cl)cc1Cl	16.4%
NC(Cc1ccc(Cl)cc1)P(=O)(O)O (centres undefined)	-6.75%
c1ccc(-c2sc3cccc[n+]3c2-c2ccccc2)cc1	-14.5%
CC(=O)Oc1ccc([As](=O)(O)O)cc1	3.75%
CO[C](=[W])c1ccccc1.[C-]#[O+].[C-]#[O+].[C-]#[O+].[C-]#[O+].[C-]#[O+]	-2.3%
CC(C)c1cccc(OC(=O)N(C)C=O)c1	-12.8%
Cc1cnc2ncn(Cc3c[nH]c(=O)[nH]c3=O)c(=O)c2c1	-8%
CCCCC(Br)C(=O)OCC (centres undefined)	-26.5%

Test: NCI Yeast Anticancer Drug Screen. Data for the cln2 rad14 strain (AID 165);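 also: 0% = growth equal to vehicle treated cultures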
Settings: S. cerevisiae cln2 rad14 strain, at 50.0 µM, stronger effect = higher value
In short: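 Readout is yeast growth inhibition versus vehicle-treated controls, using a strain with cln2 and rad14 alterations exposed to compound.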

Compound	growth inhibition
NC(=O)/C=C/C(=O)O	-8.25%
O=C(O)c1cc(I)cc(I)c1I	-70.2%
CC(C)(C)NC(=O)C(Cl)Cl	-9.6%
O.O.O=Cc1ccccc1O.O=Cc1ccccc1O.[Co]	79.1% (active)
CC(Cc1ccc(O)cc1)NCC(O)c1ccc(O)c(O)c1 (centres undefined)	0.55%
CC1([N+](=O)[O-])COP(=O)(NCC2CCCO2)OC1 (centres undefined)	-4.1%
O=[As](O)(O)c1cc(F)ccc1F	-15.3%
O=C(O)COc1ccc(Cl)cc1Cl (tested in a mixture with another compound)	-19.1%
NC(CSC(c1ccccc1)c1ccccc1)C(=O)O (centres undefined)	5%
Cc1cccc(C)c1[S][Pb][S]c1c(C)cccc1C	-0.75%
O=C(CF)NCCCl	9.5%
O=C(Nc1ccc(Cl)cc1C(=O)c1ccccc1)c1ccc(Cl)cc1	-2%
CN1CN(c2ccccc2)C2(CCN(CC(C)(c3ccc(F)cc3)C3OCCCO3)CC2)C1=O (centres undefined)	-5.3%
CCOC(CNC(=O)c1ccc(S(=O)(=O)F)cc1)OCC	-5.9%
CCN(CC)CC(=O)c1ccccc1	9.45%
CCC[CH2][Sn]([CH2]CCC)([CH2]CCC)[CH2]CC(=O)OC	99.3% (active)
CCC(=O)C1(c2ccccc2)CCN(C)CC1	-16.5%
Cc1nnnn1C	-10.9%
O=[As](O)(O)c1cc(N=Nc2ccc(-c3ccc(N=Nc4cc([As](=O)(O)O)c(O)cc4O)cc3)cc2)c(O)cc1O	-19.7%
N#C[C@H](OC1OC(COC2OC(CO)C(O)C(O)C2O)C(O)C(O)C1O)c1ccccc1 (some centres undefined)	-1.3%

Compound	growth inhibition
CCCCCCN1C(C)C1C(C)C (centres undefined)	-3.8%
CCCCCOP(=O)(OCCCCC)C(=O)Nc1ccc([N+](=O)[O-])cc1	-3.2%
Cc1nnc2cc3ccccc3cn12	9.45%
C[N+](C)(C)CC1CCC(C[N+](C)(C)C)C1=NO (centres undefined)	13.2%
C[C@H]1CC(=O)C[C@@H]2CC[C@@H]3[C@H](CC[C@]4(C)C(OC(=O)c5cccc6c(=O)c7ccccc7[nH]c56)CC[C@@H]34)[C@]21C (some centres undefined)	41.9%
C=C(C)C1(CC)C(=O)NC(=O)N(C)C1=O (centres undefined)	10.2% and -11.2%
O=c1oc2ccccc2c(O)c1C(c1cnc2ccccc2c1)c1c(O)c2ccccc2oc1=O	26.2%
CNC(C)(C)Cc1ccc(Cl)cc1	24.9%
O=P(OCCCCl)(OCCCCl)C(Cl)(Cl)Cl	6.85%
OC1(CN2CCCCC2)N=C(c2ccccc2)c2ccsc2-n2cccc21 (centres undefined)	22.2%
O=c1[nH]c2ccccc2c(=O)n1-c1ccccc1	-6.05%
CCCCCCCCCCCOP(=O)(OCC)OCC	99.5% (active)
Cc1ccc(NC(=O)C(Cl)(Cl)Cl)cc1Cl	-5.2%
NC(Cc1ccc(Cl)cc1)P(=O)(O)O (centres undefined)	-53.9%
c1ccc(-c2sc3cccc[n+]3c2-c2ccccc2)cc1	-10.4%
CC(=O)Oc1ccc([As](=O)(O)O)cc1	-11.8%
CO[C](=[W])c1ccccc1.[C-]#[O+].[C-]#[O+].[C-]#[O+].[C-]#[O+].[C-]#[O+]	1.55%
CC(C)c1cccc(OC(=O)N(C)C=O)c1	-46.4%
Cc1cnc2ncn(Cc3c[nH]c(=O)[nH]c3=O)c(=O)c2c1	14.2%
CCCCC(Br)C(=O)OCC (centres undefined)	-11.6%
